Assay results: PubChem BioAssay AID485297 (National Center for Advancing Translational Sciences (NCATS), 2010)
About 9,100 (2.8%) of roughly 320,000 compounds were called active. Entries that show only a call come without a potency. Roughly 3% stayed inconclusive and do not appear here. For the sample, actives were picked, then their nearest neighbours and some compounds at random. Unmarked numbers belong to inactive results. Calls come from the whole dose curve; as a rule, active = well fitted activation curve with a large enough effect; inconclusive = small, poorly fitted or top-dose-only effect; inactive = no such curve, though single readings can be large or run the other way.

Experiment: qHTS Assay for Rab9 Promoter Activators; note: nearly all actives have a fitted effect of over 60% in size
Conditions: Huh7 Rab9 promoter-luciferase reporter, luminescence, 24 h; series mostly up to 9.22 µM
Method in brief: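 Steps: seed 1500 Huh7 Rab9-luc cells per well, rest 2 h at 37 °C; add compound in DMSO; incubate 24 h; add luciferase reagent, 10 min ambient; read luminescence.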
Potency is the fitted concentration of half-maximal effect.

Compound	Potency	activation, negative = inhibition
O=C(CN1CCc2cc3c(cc2C1)OCCCO3)Nc1ccccc1	inactive	
COc1ccc(S(=O)(=O)N2CCOCC2)cc1NC(=O)CC1CC2CCC1C2 (stereo unspecified)	inactive	
Cc1cc(NS(=O)(=O)c2ccc(NC(=O)c3cccnc3)cc2)nc(C)n1	inactive	
COC(=O)C1=CO[C@@H](O[C@@H]2O[C@H](CO)[C@@H](O)[C@H](O)[C@H]2O)C2C1C[C@H](O)[C@@H]2C (stereo partly specified)	inactive	
Cc1cccc(C)c1NC(=O)C(Cl)C(=O)c1ccccc1 (stereo unspecified)	inactive	
CC(C)CCN1CCC(C)(NC(=O)c2ccccc2)C1=O (stereo unspecified)	inactive	
CCOC(=O)c1cc2ccccc2n1CC(=O)c1ccccc1	inactive	
CC(=O)C[C@@H](O)CC(=O)[C@H]1OC(=O)CCCCCCc2ccccc21	inactive	
O=C(OCc1cc(=O)n2ccsc2n1)C1(c2ccc(Cl)cc2)CC1	inactive	
COC(=O)c1ccc(NC(=O)Nc2ccc(C)cc2)cc1	inactive	
Cc1ccc(S(=O)(=O)N2CC(O)C[C@H]2C(=O)OCC(=O)Nc2ccc(N3CCOCC3)cc2)cc1C (stereo partly specified)	inactive	
O=C(/C=C/c1ccccc1[N+](=O)[O-])OCC(=O)N1CCCC1	inactive	
CCN(CC)CCN1C(=O)C(=O)/C(=C(/O)c2ccccc2)C1c1ccccc1F (stereo unspecified)	inactive	
Cc1nc2ccccc2c(-c2ccccc2)c1C(=O)c1ccccc1	inactive	
Cc1ccc(NC(=O)COC(=O)CN2CCCCCC2=O)c(C)c1	inactive	
Cn1c(SCC(=O)Nc2nccs2)nnc1-c1cccnc1	inactive	
COc1cccc(NC(=O)c2cc(S(=O)(=O)N3CCc4ccccc43)cn2C)c1	inactive	
CCC(=O)Nc1ccc(-c2ccc(N3CCCCC3)nn2)cc1	1580 nM (active)	
O=C(N/N=C/c1ccc([N+](=O)[O-])cc1)C(=O)N1CCCC1	inactive	
Cc1ccc(OC(=O)c2c(C)nn(-c3ccccc3)c2C)cc1	3160 nM (active)	
O=C(NNc1ncnc2c1cnn2-c1ccccc1)c1ccco1	inactive	
COc1ccccc1-c1nc(SC)n[nH]1	inactive	
CC(OC(=O)Cc1ccc(F)cc1)C(=O)N1CCc2ccccc21 (stereo unspecified)	inactive	
Cc1ccc(S(=O)(=O)c2nc(NCCCn3ccnc3)sc2Cl)cc1	inactive	

Compound	Potency	activation, negative = inhibition
CCN(CC)S(=O)(=O)c1ccc(N2CCOCC2)c(NC(=O)C(C)Oc2ccc(F)cc2)c1 (stereo unspecified)	inactive	
COc1ccc(NC(=O)COC(=O)c2n[nH]c3ccccc23)c(OC)c1	inactive	
COc1cccc(C(=O)NCCSc2ccc(Br)cc2)c1	inactive	
O=C(c1ccc(F)cc1)n1c(=S)nc2ccccn21	891 nM (active)	
C=CCn1c(=NC(=O)c2cccs2)sc2cc(NC(C)=O)ccc21	3980 nM (active)	
O=C(NCC#CCSc1nnc(-c2cccc3ccccc23)o1)c1cccs1	inactive	
O=C(NNc1ccccn1)c1ccc(Cl)nc1	inactive	
O=C(Nc1ccc(Br)cn1)C1CCN(S(=O)(=O)c2cccs2)CC1	inactive	
Cc1cccc(N(Cc2ccccc2)C(=O)c2ccccc2F)c1	inactive	
O=C(Nc1cccc(NC(=O)c2cccc(F)c2)c1)c1ccccc1	inactive	
Cn1c(NC(=O)c2ccc3c(c2)OCO3)cc(=O)n(C)c1=O	inactive	
Cc1ccc2nc(-c3ccc(SCC(=O)Nc4cc(C)on4)nc3)[nH]c2c1	3980 nM (active)	
O=C(NNC(=O)c1ccc(Cl)cc1Cl)c1cccs1	3550 nM (active)	
Cc1csc(NC(=O)C2=COCCO2)n1	3550 nM (active)	
O=C(NNC(=O)c1ccco1)Nc1ccccc1	inactive	
O=C(Nc1ncccc1O)c1ccc(C(=O)c2ccccc2)cc1	4470 nM (active)	
COc1ccc(Cl)cc1NC(=O)CN(C)CC(=O)Nc1ccc2c(c1)OCO2	inactive	
O=C(COC(=O)c1cc(=O)[nH]c2ccccc12)NCc1cccc(Cl)c1	inactive	
O=C(NCCc1csc(-c2ccccc2)n1)c1ccccc1F	inactive	
COc1cc2ccccc2cc1C(=O)Nc1ccncc1	inactive	
CCOC(=O)c1ccccc1NC(=O)COC(=O)C(Cc1c[nH]c2ccccc12)NC(C)=O (stereo unspecified)	inactive	
COc1ccc(Cl)cc1NC(=O)COc1ccc2c(c1)OCO2	inactive	
O=C(c1cc(-c2ccc(F)cc2)on1)N1CCN(c2ccc(F)cc2)CC1	inactive	
O=C(Nc1cc2ccccc2oc1=O)C1CCCCC1	562 nM (active)	

Compound	Potency	activation, negative = inhibition
CCN(CC)C(CNC(=O)CSc1nnnn1-c1cccc(F)c1)c1ccco1 (stereo unspecified)	inactive	
COc1ccc(-c2nnc3ccc(SCc4ccccc4)nn23)cc1	inactive	
O=C1COc2ccc(C(=O)CSc3ccc(Br)cc3)cc2N1	inactive	
CN(C(=O)c1ccccn1)c1nnc(-c2ccccn2)s1	3550 nM (active)	
O=C(Nc1ccon1)c1cccc(Cl)c1	inactive	
COc1ccc(C2Nc3ccccc3C(=O)N2c2ccc(Cl)cc2)cc1Cn1cc([N+](=O)[O-])cn1 (stereo unspecified)	2000 nM (active)	
COc1ccc(NS(=O)(=O)c2ccc(C)c(C(=O)NCC(c3cccs3)N3CCOCC3)c2)cc1 (stereo unspecified)	inactive	
S=C(NCc1ccc(Cl)cc1)NC1CCCCC1	inactive	
O=C1CCC(=O)N(c2ccccc2)N1	inactive	
Oc1c(Br)cccc1/C=N/Nc1c(F)c(F)c(F)c(F)c1F	inactive	
Cc1ccc(S(=O)(=O)N2CCN(c3ncnc4ccccc34)CC2)cc1	inactive	
Cc1cnc(NC(=O)CSc2c(Cl)cccc2Cl)s1	inactive	
Cc1cc(O)c(NC(=O)c2ccc(C)c([N+](=O)[O-])c2)cc1C	2820 nM (active)	
COc1ccc(CNc2nccs2)cc1	inactive	
Cc1cc(C(=O)COc2ccc(Br)cc2F)c(C)n1C1CC1	inactive	
COc1cc(C#Cc2ccc3cc(CCCO)oc(=O)c3c2)cc(OC)c1	inactive	
CCn1ccnc1CN(C)C(=O)c1ccc2nc(Cc3ccc(OC)cc3)oc2c1	inactive	
Cc1ccccc1NC(=O)NNC(=O)OC(C)(C)C	inactive	
Cn1nc(-c2ccccc2)c(-c2nc(-c3ccc(Cl)cc3)no2)c1Cl	inactive	
CCn1c(=S)sc2c(=O)n(CC(=O)Nc3ccc(OC)cc3)c(C)nc21	inactive	
CN1CCN(c2ccc(NC(=O)c3cc(Cl)c4c(c3)OCCO4)cc2)CC1	inactive	
O=C(CSc1nnc(-c2ccc([N+](=O)[O-])cc2)o1)Nc1ccccn1	398 nM (active)	
CCOc1ccc(C(C)NC(=O)CN2C(=O)NC3(CCCCC3)C2=O)cc1OCC (stereo unspecified)	inactive	
O=C(COC(=O)c1ccc2c(c1)OCCO2)NCc1ccccc1	inactive	

Compound	Potency	activation, negative = inhibition
O=C(NNC(=S)Nc1ccc(Br)cc1Cl)c1ccco1	2820 nM (active)	
Cc1nn2c(=O)cc(COC(=O)c3ccc(NC(=O)C(C)(C)C)cc3)nc2s1	inactive	
O=C(CSC(=S)N1CCOCC1)c1ccccc1	447 nM (active)	
O=C(NCCc1ccc(C(F)(F)F)cc1)c1ccc2c(c1)OCO2	inactive	
COc1cc(OC)c(N2CC(C(=O)Nc3cc(Cl)ccc3N3CCOCC3)CC2=O)cc1Cl (stereo unspecified)	inactive	
CN(Cc1ccccc1)C(=O)COc1ccccc1	2240 nM (active)	
CC(=O)Nc1ccc(NC(=O)COC(=O)c2ccccc2C(=O)c2ccccc2)cc1	inactive	
O=C(NCCS(=O)(=O)NCc1ccc(F)cc1)c1ccccc1	inactive	
COC(=O)CNS(=O)(=O)c1ccc(OC)cc1	inactive	
Cc1ccc(-n2c(C)cc(C(=O)CSc3nnc4ccccn34)c2C)cc1	398 nM (active)	
COc1cc(OC)cc(C(=O)OCC(=O)Nc2ccc(F)cc2F)c1	inactive	
O=C(COc1ccccc1Cl)N1N=C(c2cccs2)CC1c1ccco1 (stereo unspecified)	inactive	
O=C(NC(=S)Nc1ccc(Cl)cc1Cl)C1CC1	2820 nM (active)	
CCOc1ccc(C(=O)CCC(=O)Nc2ccncc2)cc1	inactive	
CC(=NCc1ccco1)c1c(C(F)(F)F)[nH]n(-c2nc3ccccc3s2)c1=O	2000 nM (active)	
CC(C)C[C@H](NC(=O)[C@H](O)[C@H](N)Cc1ccccc1)C(=O)O		-1.46% [at 46.1 µM]
COc1cc(SC)ccc1C(=O)Nc1cc(C)ccn1	3550 nM (active)	
CCCC(=O)Nc1nc2ccc(NC(=O)c3c(F)c(F)c(OC)c(F)c3F)cc2s1	inactive	
CCN(CC(=O)Nc1ccccc1OC)C(=O)CC1CC2CCC1C2 (stereo unspecified)	inactive	
CCOc1ccc(NC(=O)c2ccc(NC(=O)COC(=O)c3ccc(NC(=O)CC#N)cc3)cc2)cc1	2240 nM (active)	
C=CCN1C(=O)C(Cc2cccc(Cl)c2)S/C1=N/N=C/c1ccco1 (stereo unspecified)	inactive	
CN(C)c1nnnn1-c1ccc(Cl)cc1	inactive	
CS(=O)(=O)c1ccc2nc(NC(=O)C3CCCCC3)sc2c1	inactive	
CC(C)c1ccc(NC(=S)NC2CC3C=CC2C3)cc1 (stereo unspecified)	2820 nM (active)	

Compound	Potency	activation, negative = inhibition
CCOc1ccc(S(=O)(=O)NCCC(=O)NCC2CCCO2)cc1 (stereo unspecified)	inactive	
COc1ccc(-c2noc(-c3cccc(OC)c3OC)n2)cc1OC	2240 nM (active)	
COc1cc(C(C)=O)ccc1OC(C)C(=O)Nc1ccc(S(=O)(=O)N2CCCC2)cc1 (stereo unspecified)	inactive	
Cc1ccsc1C(=O)NC1CCCCC1C (stereo unspecified)	inactive	
COc1ccc(-c2nnc(SC(C)C(=O)NC3CC3)o2)cc1 (stereo unspecified)	inactive	
Cc1cccc(OCCC(=O)OCc2csc(CC(=O)Nc3ccccc3C)n2)c1	inactive	
O=c1c2ccccc2ncn1/N=C/c1ccccc1	447 nM (active)	
Cc1cccc(NC(=O)c2cccnc2Cl)n1	inactive	
O=C(CSc1nnc(-c2ccco2)n1-c1ccccc1)NCCc1ccccc1	inactive	
O=c1cc(CCl)nc2scc(-c3ccccc3)n12	inactive	
O=C(CC1SC(N2CCCC2)=NC1=O)Nc1ccc(C(=O)NCCc2ccc(F)cc2)cc1 (stereo unspecified)	inactive	
O=C(Nc1ccc(F)cc1)c1cc2c(s1)CCCC2	1260 nM (active)	
CC(C(=O)N1CCc2ccccc21)N(C)CC(=O)Nc1ccc(F)cc1 (stereo unspecified)	inactive	
c1csc(-c2nc(-c3ccncc3)no2)c1	2510 nM (active)	
Cc1n[nH]c(=O)c2c(NC(=O)CSc3cc(Cl)ccc3Cl)oc(C)c12	inactive	
Cc1cc(C)cc(NC(=O)NC2CCN(CC(=O)Nc3cccc(Cl)c3C)CC2)c1	inactive	
CCCN(CCC)CC(O)COc1ccccc1C(=O)Nc1ccccc1 (stereo unspecified)	inactive	
O=C(NNC(=O)c1cc(S(=O)(=O)N2CCCCC2)ccc1Cl)c1ccccc1O	inactive	
Cn1c(NC(=O)c2ccccc2)nc2ccccc21	2820 nM (active)	
Cc1ccc(/C=N/NC(=O)c2sccc2OCc2ccc(F)cc2)cc1	inactive	
